Experimental data: PubChem BioAssay (Tox21)
Inconclusive results are not listed. The source made the active and inactive calls. Unless noted, the call rests on the fitted dose curve; in most records, active means well fitted curve in the direction sought with a large enough effect in the repeat runs; inconclusive means weak or mixed curves; inactive means no such curve, though single readings can be large; an effect the other way counts as inactive or inconclusive.

Columns and labels:
[1] = qHTS assay to identify small molecule agonists of the peroxisome proliferator-activated receptor delta (PPARd) signaling pathway - cell viability counter screen (AID 743211); further: on the % scale 0 is the no-effect control and ±100 the full control effect; nearly all actives have a fitted effect of over 55% in size
Procedure, shortened: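 Tox21 library compounds, delivered in DMSO, were incubated 17 h with PPARd-bla HEK293H cells; cytotoxicity was taken from CellTiter-Glo luminescence read 30 min after reagent addition.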

[2] = target: Peroxisome proliferator-activated receptor delta (Homo sapiens) (UniProt Q03181); test: qHTS assay to identify small molecule agonists of the peroxisome proliferator-activated receptor delta (PPARd) signaling pathway (AID 743212; calls by dose curve; further: on the % scale 0 is the no-effect control and ±100 the full control effect)
Procedure, shortened: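 HEK293H PPARd-bla cells; 5 h preincubation 37 C/5% CO2; compound (DMSO) 37 C; LiveBLAzer B/G FRET substrate 2 h RT; fluorescence intensity.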

[3] = qHTS assay to identify small molecule antagonists of the peroxisome proliferator-activated receptor delta (PPARd) signaling pathway - cell viability counter screen (AID 743213); further: on the % scale 0 is the no-effect control and ±100 the full control effect; nearly all actives have a fitted effect of over 50% in size
Procedure, shortened: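 In this counter screen, HEK293H cells carrying a UAS-beta-lactamase reporter are co-treated with test compounds and 300 nM L165041 (final) for 17 h at 37 C; cell viability is quantified by CellTiter-Glo luminescence.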

[4] = target: Peroxisome proliferator-activated receptor delta (Homo sapiens) (UniProt Q03181); test: qHTS assay to identify small molecule antagonists of the peroxisome proliferator-activated receptor delta (PPARd) signaling pathway (AID 743215; active means well fitted inhibition curve with a large enough effect in the signal ratio in the repeat runs, not every such curve was filed as active; the % refers to the signal ratio;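 further: cells stimulated with agonist L165041 at 300 nM final during compound exposure; series mostly up to about 62 µM; on the % scale 0 is the no-effect control and ±100 the full control effect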)
Procedure, shortened: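 PPARd-bla HEK293H cells (UAS-bla reporter) preincubated 5 h, then given compound plus 300 nM final L165041 agonist for 17 h at 37 C. Beta-lactamase activity read by LiveBLAzer B/G FRET substrate fluorescence after 2 h at room temperature.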

[5] = target: Bile acid receptor (Homo sapiens) (UniProt Q96RI1); test: qHTS assay to identify small molecule antagonists of the farnesoid-X-receptor (FXR) signaling pathway (AID 743217; active means well fitted inhibition curve with a large enough effect in the signal ratio in the repeat runs, not every such curve was filed as active; the % refers to the signal ratio; further: on the % scale 0 is the no-effect control and ±100 the full control effect)
Procedure, shortened: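 FXR-UAS-bla HEK 293T cells (beta-lactamase reporter) given compound plus chenodeoxycholic acid (50 uM final), 16 h at 37C. LiveBLAzer B/G FRET substrate added for 2 h at room temperature; fluorescence read.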

[6] = qHTS assay to identify small molecule agonists of the farnesoid-X-receptor (FXR) signaling pathway - cell viability counter screen (AID 743218); further: on the % scale 0 is the no-effect control and ±100 the full control effect; nearly all actives have a fitted effect of over 45% in size
Procedure, shortened: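 FXR-UAS-bla HEK 293T cells exposed to compounds for 16 h at 37C. Cytotoxicity read in the same wells by CellTiter-Glo luminescence after 30 min at room temperature, following the beta-lactamase FRET read.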

[7] = qHTS assay to identify small molecule antagonists of the farnesoid-X-receptor (FXR) signaling pathway - cell viability counter screen (AID 743221; active means well fitted cell-killing curve with a large enough effect in the repeat runs, not every such curve was filed as active; further: on the % scale 0 is the no-effect control and ±100 the full control effect; nearly all actives have a fitted effect of over 50% in size)
Procedure, shortened: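 Cytotoxicity is taken from ATP luminescence (CellTiter-Glo, 30 min, room temperature) in FXR-bla HEK 293T cells previously incubated 16 h at 37 C with compound and chenodeoxycholic acid at 50 uM final.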

[8] = target: Vitamin D3 receptor (Homo sapiens) (UniProt P11473); test: qHTS assay to identify small molecule agonists of the vitamin D receptor (VDR) signaling pathway (AID 743222; calls by dose curve; further: on the % scale 0 is the no-effect control and ±100 the full control effect)
Procedure, shortened: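 VDR-bla cells plated 4 h at 37 C, then exposed to compounds for 16 h at 37 C. Beta-lactamase reporter activity measured by fluorescence after 2 h room-temperature loading with LiveBLAzer B/G FRET substrate.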

[9] = target: Vitamin D3 receptor (Homo sapiens) (UniProt P11473); test: qHTS assay to identify small molecule antagonists of the vitamin D receptor (VDR) signaling pathway (AID 743223; active means well fitted inhibition curve with a large enough effect in the signal ratio in the repeat runs, not every such curve was filed as active; the % refers to the signal ratio; further: on the % scale 0 is the no-effect control and ±100 the full control effect)
Procedure, shortened: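 Quantitative HTS in VDR-bla reporter cells stimulated with 1alpha,25-dihydroxyvitamin D3, 3 nM final. Compound exposure 16 h, 37C, 5% CO2. Read-out: beta-lactamase FRET substrate fluorescence, 2 h RT.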

[10] = qHTS assay to identify small molecule agonists of the vitamin D receptor (VDR) signaling pathway - cell viability counter screen (AID 743224); further: series mostly up to about 63 µM; on the % scale 0 is the no-effect control and ±100 the full control effect; nearly all actives have a fitted effect of over 50% in size
Procedure, shortened: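 VDR-bla cells, 4 h after plating, exposed to compounds for 16 h at 37C; viability then read in the same wells as CellTiter-Glo luminescence after 30 min at room temperature, following the bla FRET read.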

[11] = qHTS assay to identify small molecule antagonists of the vitamin D receptor (VDR) signaling pathway - cell viability counter screen (AID 743225); further: on the % scale 0 is the no-effect control and ±100 the full control effect; nearly all actives have a fitted effect of over 50% in size
Procedure, shortened: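 Same-well multiplex: following 16 h treatment of HEK 293T cells carrying a UAS-driven beta-lactamase reporter with compound and agonist (3 nM final), and a 2 h FRET substrate step, CellTiter-Glo was added and luminescence read after 30 min.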

[12] = qHTS assay to identify small molecule agonists of the NFkB signaling pathway (AID 1159509; active means well fitted curve in the direction sought with a large enough effect in the signal ratio in the repeat runs, not every such curve was filed as active; the % refers to the signal ratio)
Procedure, shortened: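 NFkB-bla ME-180 cells carry a beta-lactamase reporter under an NF-kB response element. They were plated overnight, then exposed to compounds for 5 h at 37 C. Read-out is LiveBLAzer FRET after 1.5 hr at room temperature (405 nm excitation; 460/530 nm emission).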

[13] = qHTS assay to identify small molecule agonists of the NFkB signaling pathway - cell viability counter screen (AID 1159515; calls by dose curve; further: series mostly up to about 61 µM; on the % scale 0 is the no-effect control and ±100 the full control effect; nearly all actives have a fitted effect of over 55% in size)
Procedure, shortened: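 NFkB-bla ME-180 cells, 2,000/well, plated overnight at 37 C; compound added for 5 hr at 37 C. Viability read in the same wells as the bla reporter, by CellTiter-Glo luminescence after 30 min at room temperature.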

[14] = qHTS assay to identify small molecule agonists of the endoplasmic reticulum stress response signaling pathway (AID 1159516; active means well fitted activation curve with a large enough effect in the signal ratio in the repeat runs, not every such curve was filed as active; the % refers to the signal ratio; further: on the % scale 0 is the no-effect control and ±100 the full control effect)
Procedure, shortened: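 CellSensor ESRE-bla HeLa cells, 1,500 per well, plated overnight, then exposed to compounds for 5 hr at 37 C. Beta-lactamase reporter read with LiveBLAzer B/G FRET substrate after 2 hr at room temperature, 405 nm excitation, 460 and 530 nm emission.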

[15] = qHTS assay to identify small molecule agonists of the endoplasmic reticulum stress response signaling pathway - cell viability counter screen (AID 1159517; calls by dose curve)
Procedure, shortened: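 HeLa cells carrying an ESRE-driven beta-lactamase reporter receive compound for 5 hr at 37 C. Cell viability is then gauged with CellTiter-Glo by luminescence, 30 min at room temperature.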

[16] = qHTS assay to identify small molecule antagonists of the retinoid-related orphan receptor gamma (ROR-gamma) signaling pathway - cell viability counter screen (AID 1159520)
Procedure, shortened: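 Cytotoxicity was read from cellular ATP (CellTiter-Glo luminescence) after 16 hr at 37 C with 1 uM doxycycline induction. The inducer was added 2 hr after compound transfer to Tet-on ROR gamma CHO cells.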

[17] = target: Nuclear receptor ROR-gamma (Homo sapiens) (UniProt P51449); test: qHTS assay to identify small molecule antagonists of the retinoid-related orphan receptor gamma (ROR-gamma) signaling pathway (AID 1159521)
Procedure, shortened: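 Inducible-expression reporter assay: doxycycline (1 uM final) switched on RORγ in CHO cells bearing a ROR response element-luciferase construct, with test compounds present from 2 h beforehand. Decreased luminescence after 16 h defined antagonist activity.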

[18] = qHTS assay to identify small molecule agonists of the AP-1 signaling pathway - cell viability counter screen (AID 1159525; calls by dose curve; further: nearly all actives have a fitted effect of over 55% in size)
Procedure, shortened: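 Luminescent ATP readout (Cell Titer Glo, 30 min RT), normalised to DMSO and tetra n-octyl ammonium bromide controls. Cells were ME-180 AP-1-bla in 0.5% dialyzed FBS Opti-MEM, with a 5 h, 37 °C compound exposure.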

[19] = qHTS assay to identify small molecule agonists of the AP-1 signaling pathway (AID 1159526; calls by dose curve; further: on the % scale 0 is the no-effect control and ±100 the full control effect)
[20] = target: Bile acid receptor (Homo sapiens) (UniProt Q96RI1); test: qHTS assay to identify small molecule agonists of the farnesoid-X-receptor (FXR) signaling pathway (AID 743220; active means well fitted activation curve with a large enough effect in the signal ratio in the repeat runs, not every such curve was filed as active; the % refers to the signal ratio; further: on the % scale 0 is the no-effect control and ±100 the full control effect)
Procedure, shortened: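 Beta-lactamase reporter under UAS control in GeneBLAzer FXR HEK 293T cells (5000/well) measured with LiveBLAzer FRET substrate after 2 h at room temperature. Compound exposure lasted 16 h at 37C.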

Chain of Bile acid receptor (Homo sapiens) (Q96RI1 whole entry, looked up): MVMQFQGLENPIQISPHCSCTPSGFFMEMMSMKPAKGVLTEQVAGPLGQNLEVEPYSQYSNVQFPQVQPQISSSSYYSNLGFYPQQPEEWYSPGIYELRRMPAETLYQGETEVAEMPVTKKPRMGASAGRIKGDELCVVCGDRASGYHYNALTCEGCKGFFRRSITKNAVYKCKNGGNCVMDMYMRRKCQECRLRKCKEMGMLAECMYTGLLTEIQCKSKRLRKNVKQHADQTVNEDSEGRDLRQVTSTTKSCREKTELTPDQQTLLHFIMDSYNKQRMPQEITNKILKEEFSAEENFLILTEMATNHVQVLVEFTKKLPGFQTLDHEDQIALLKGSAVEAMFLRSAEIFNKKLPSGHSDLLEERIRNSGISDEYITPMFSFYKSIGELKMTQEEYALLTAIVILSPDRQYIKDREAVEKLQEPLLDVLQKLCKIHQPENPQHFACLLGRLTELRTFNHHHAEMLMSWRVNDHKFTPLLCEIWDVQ
Chain of Vitamin D3 receptor (Homo sapiens) (P11473 whole entry, looked up): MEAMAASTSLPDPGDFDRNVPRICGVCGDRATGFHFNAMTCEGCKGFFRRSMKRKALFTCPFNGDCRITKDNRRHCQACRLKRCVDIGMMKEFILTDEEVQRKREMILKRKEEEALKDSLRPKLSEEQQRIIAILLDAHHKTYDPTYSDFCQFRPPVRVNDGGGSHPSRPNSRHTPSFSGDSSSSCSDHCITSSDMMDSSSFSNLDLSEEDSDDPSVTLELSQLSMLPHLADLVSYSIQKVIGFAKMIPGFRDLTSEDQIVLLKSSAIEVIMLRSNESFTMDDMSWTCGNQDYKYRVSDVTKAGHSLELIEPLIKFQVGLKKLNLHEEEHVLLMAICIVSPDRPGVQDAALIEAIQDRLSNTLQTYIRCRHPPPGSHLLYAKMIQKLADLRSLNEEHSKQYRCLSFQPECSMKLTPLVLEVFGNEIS
Chain of Peroxisome proliferator-activated receptor delta (Homo sapiens) (Q03181 whole entry, looked up): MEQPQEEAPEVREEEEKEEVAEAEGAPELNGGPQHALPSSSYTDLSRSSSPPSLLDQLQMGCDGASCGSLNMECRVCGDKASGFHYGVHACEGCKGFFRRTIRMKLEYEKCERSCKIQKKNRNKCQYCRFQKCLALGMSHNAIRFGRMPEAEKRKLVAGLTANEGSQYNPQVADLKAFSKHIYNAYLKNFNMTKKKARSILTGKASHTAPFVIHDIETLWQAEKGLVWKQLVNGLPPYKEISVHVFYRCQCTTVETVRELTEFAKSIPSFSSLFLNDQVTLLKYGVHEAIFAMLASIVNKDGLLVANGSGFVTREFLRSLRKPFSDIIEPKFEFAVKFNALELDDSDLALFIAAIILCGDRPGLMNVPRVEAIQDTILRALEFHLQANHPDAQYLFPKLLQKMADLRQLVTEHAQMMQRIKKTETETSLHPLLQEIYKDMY

CCOc1cc(OCC)c(C(C)=O)cc1OCC
inactive: Potency [1] | Potency [2] | Potency [3] | outcome [4] | outcome [5] | Potency [6] | Potency [7] | outcome [8] | outcome [9] | outcome [10] | outcome [11] | outcome [12] | outcome [13] | outcome [14] | outcome [15] | Potency [16] | Potency [17] | outcome [18] | Potency [19]

NC(=O)c1cc[n+](CC2=C(C(=O)[O-])N3C(=O)[C@@H](NC(=O)Cc4cccs4)[C@H]3SC2)cc1
inactive: Potency [1] | Potency [2] | Potency [3] | outcome [4] | outcome [5] | Potency [6] | outcome [20] | Potency [7] | outcome [8] | outcome [10] | outcome [12] | outcome [13] | outcome [14] | outcome [15] | Potency [16] | Potency [17] | outcome [18] | Potency [19]

O=C(O)c1ccc2cc(O)ccc2c1
inactive: Potency [1] | Potency [2] | Potency [3] | outcome [4] | outcome [5] | Potency [6] | outcome [20] | Potency [7] | outcome [8] | outcome [9] | outcome [10] | outcome [11] | outcome [12] | outcome [13] | outcome [14] | outcome [15] | Potency [16] | Potency [17] | outcome [18] | Potency [19]

O=C1C=CCCC1
inactive: Potency [1] | Potency [2] | Potency [3] | outcome [4] | outcome [5] | Potency [6] | outcome [20] | Potency [7] | outcome [10] | outcome [11] | outcome [12] | outcome [13] | outcome [14] | outcome [15] | Potency [16] | Potency [17] | outcome [18] | Potency [19]

Sc1nc(S)nc(S)n1
inactive: Potency [1] | Potency [2] | Potency [3] | outcome [4] | outcome [5] | Potency [6] | outcome [20] | outcome [8] | outcome [10] | outcome [11] | outcome [12] | outcome [13] | outcome [14] | outcome [15] | Potency [16] | Potency [17] | outcome [18] | Potency [19]

O=S(=O)(O)c1cc(Cl)c(Cl)cc1Cl
inactive: Potency [1] | Potency [2] | Potency [3] | outcome [4] | Potency [6] | Potency [7] | outcome [8] | outcome [10] | outcome [12] | outcome [13] | outcome [14] | outcome [15] | Potency [16] | Potency [17] | outcome [18] | Potency [19]

CCCc1nc(C)c2c(=O)[nH]c(-c3cc(S(=O)(=O)N4CCN(CC)CC4)ccc3OCC)nn12
inactive: Potency [1] | Potency [2] | Potency [3] | outcome [4] | Potency [6] | Potency [7] | outcome [8] | outcome [9] | outcome [10] | outcome [11] | outcome [12] | outcome [13] | outcome [14] | outcome [15] | Potency [16] | Potency [17] | outcome [18] | Potency [19]

CC(C)(C)c1ccc(CCC=O)cc1
inactive: Potency [1] | Potency [2] | Potency [3] | outcome [4] | outcome [5] | Potency [7] | outcome [8] | outcome [10] | outcome [11] | outcome [12] | outcome [13] | outcome [14] | outcome [15] | Potency [16] | Potency [17] | outcome [18] | Potency [19]

CC(=O)Nc1cccc(N)c1
inactive: Potency [1] | Potency [2] | Potency [3] | outcome [4] | Potency [6] | outcome [20] | outcome [8] | outcome [9] | outcome [10] | outcome [12] | outcome [13] | outcome [14] | outcome [15] | Potency [16] | Potency [17] | outcome [18] | Potency [19]

C=CCCC
inactive: Potency [1] | Potency [2] | Potency [3] | outcome [4] | Potency [6] | Potency [7] | outcome [8] | outcome [9] | outcome [10] | outcome [11] | outcome [12] | outcome [13] | outcome [14] | outcome [15] | Potency [16] | Potency [17] | outcome [18] | Potency [19]

CCCCOc1ccc(N)cc1
inactive: Potency [1] | Potency [2] | Potency [3] | outcome [4] | outcome [5] | outcome [8] | outcome [9] | outcome [10] | outcome [11] | outcome [12] | outcome [13] | outcome [14] | outcome [15] | Potency [16] | Potency [17] | outcome [18] | Potency [19]

c1ccc(-c2ccc(-c3ccccc3)cc2)cc1
inactive: Potency [1] | Potency [2] | Potency [3] | outcome [4] | outcome [5] | Potency [6] | outcome [20] | Potency [7] | outcome [9] | outcome [10] | outcome [11] | outcome [12] | outcome [13] | outcome [14] | outcome [15] | activity, negative = cytotoxicity [16] 4.58% [at 19 µM] | activity change, negative = inhibition [17] 98.3% [at 19 µM] | viability change, negative = cytotoxic [18] 1.74% [at 15.8 µM] | activation [19] -13.1% [at 15.8 µM]

Cc1cc(N)n(-c2ccccc2)n1
inactive: Potency [1] | Potency [2] | Potency [3] | outcome [4] | Potency [6] | Potency [7] | outcome [8] | outcome [9] | outcome [10] | outcome [11] | outcome [12] | outcome [13] | outcome [14] | outcome [15] | Potency [16] | Potency [17] | outcome [18] | Potency [19]

CCOc1ccccc1O
inactive: Potency [1] | Potency [2] | Potency [3] | outcome [4] | outcome [5] | Potency [6] | outcome [20] | Potency [7] | outcome [8] | outcome [10] | outcome [11] | outcome [12] | outcome [13] | outcome [14] | outcome [15] | Potency [16] | Potency [17] | outcome [18] | Potency [19]

CC(C)C/C=C(\C=O)c1ccccc1
inactive: Potency [1] | Potency [2] | Potency [3] | outcome [4] | Potency [6] | outcome [20] | outcome [8] | outcome [9] | outcome [10] | outcome [12] | outcome [13] | outcome [14] | outcome [15] | Potency [16] | Potency [17] | outcome [18] | Potency [19]

O=P(c1ccccc1)(c1ccccc1)c1ccccc1
inactive: Potency [1] | Potency [2] | Potency [3] | outcome [4] | outcome [5] | Potency [6] | outcome [20] | Potency [7] | outcome [8] | outcome [9] | outcome [10] | outcome [11] | outcome [12] | outcome [13] | outcome [14] | outcome [15] | Potency [16] | Potency [17] | outcome [18] | Potency [19]
